An excerpt weighted towards active compounds, which were near 8% of everything screened.
HT1080-NT tox: kills 2HG-producing HT-1080-NT fibrosarcoma cells | HT-1080-NT fibrosarcoma viability, CellTiter-Glo ATP luminescence, 48 h | Potency, µM (series often up to 46.1 µM), without a hit: at the top dose activity, negative = less viability, usual class: cytotoxic | 360,000 tested, 1.6% active;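 further: NT is the 2HG producing partner of a matched IDH1 knockdown line; 0% = DMSO-treated cells and -100% = media-only wells without cells; nearly all actives have a fitted effect of over 55% in size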
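Compounds were tested in concentration-response format on HT-1080-NT cells for 48 hours at 37 degrees C. Cell viability came from CellTiter-Glo luminescence; curves were classified by r2, response magnitude and activity.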
KB-3-1 tox: KB-3-1 parental cell cytotoxicity | AID 1347075 | 400,000 tested, 1.4% active | KB-3-1 viability, CellTiter-Glo ATP luminescence, 72 h | Potency, µM (highest dose often 46.1 µM), usual class: cytotoxic; further: on the % scale 0 is the no-effect control and ±100 the full control effect; nearly all actives have a fitted effect of over 60% in size
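Screening of KB-3-1 cells (DMEM, 10% FBS, phenol-red free) ran from lowest to highest compound concentration; after 72 h at 37 °C viability was read luminescently and curves fitted.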
SW480 rerep: induces DNA re-replication in SW480 colon adenocarcinoma cells; SW480 DNA re-replication, Hoechst DNA content imaging, 48 h; Potency, µM (top dose mostly 46.1 µM), for inactives: top-dose re-replication activation, hits mostly activators; 340,000 tested, 1.8% active; further: % of control where 0% means no effect; nearly all actives have a fitted effect of over 55% in size
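SW480 cells exposed to compounds for 48 hr at 37 C, 5% CO2, then Hoechst-stained 40 min. Nuclear DNA content imaged by fluorescence scanning (405 nm excitation, 500-530 nm emission); re-replication scored as increased high-intensity nuclei.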
MCF10A rereplic: induces DNA re-replication in MCF 10a normal breast cells; Potency, µM (titrated, usually from 46.1 µM), for the others: at the highest dose activity, positive = re-replication, usual class: activators; 350,000 tested, 2.9% active; AID 624296; MCF 10A DNA re-replication, Hoechst nuclear intensity, 48 h; further: % of control where 0% means no effect; nearly all actives have a fitted effect of over 50% in size
HT1080 IDH1KD tx: kills HT-1080 cells with IDH1 knockdown | Potency, µM (doses to about 46.1 µM), without a hit: at the highest dose activity, negative = toxicity, hits mostly cytotoxic | HT-1080 IDH1 knockdown viability, ATP luminescence, 48 h | 360,000 tested, 2% active;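 further: 0% = DMSO wells and -100% = cell-free medium wells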
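CellTiter-Glo luminescence after 48 h compound exposure at 37 degrees C of IDH1-knockdown HT-1080 cells in 5% FBS RPMI. %Activity scaled between DMSO wells and cell-free media wells, with curves fitted and assigned curve classes.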
KB-V1 cytotox: KB-V1 MDR subline cytotoxicity | KB-V1 MDR cells viability, CellTiter-Glo, 72 h | Potency, µM (top dose mostly 46.1 µM), actives largely listed as cytotoxic | 400,000 tested, 3.4% active; further: on the % scale 0 is the no-effect control and ±100 the full control effect; nearly all actives have a fitted effect of over 60% in size
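Compound-treated KB-V1 multidrug-resistant cells, 72 h, 37 degrees C; viability by CellTiter-Glo. Fitted qHTS curves give the values.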
Numbers without * were called inactive; i = inactive; ? = inconclusive; . = no result given; [ ] = dose if it differs, or a comment. The call rests on the fitted dose curve; in most records, active means well fitted curve in the direction sought with a large enough effect; inconclusive means small, poorly fitted or top-dose-only effect, or another doubt; inactive means no such curve, though single readings can be large; an effect the other way counts as inactive or inconclusive. Potency means the concentration at half of the fitted maximal effect.

SMILES	HT1080-NT tox	KB-3-1 tox	SW480 rerep	MCF10A rereplic	HT1080 IDH1KD tx	KB-V1 cytotox
Cc1ccc(S(=O)(=O)Nc2ccc(Br)cc2/C=N/n2cnnc2)cc1	13µM*	i	10%	0%	?	i
CCN1CCN(C(c2ccccc2F)c2c(O)cc(C)n(CCOC)c2=O)CC1 (configuration not stated)	.	i	.	.	.	i
O=C(/C=C/c1cccc(F)c1)NNC(=O)c1ccncc1	-8%	?	0%	5%	-30%	8.2µM*
CCN(Cc1ccccc1)C(=O)c1ccc2c(=O)n3c(nc2c1)CCC3	4%	i	-2%	23%	19%	10µM*
COc1cccc(CNc2nc3cc(-c4ccccc4CO)sc3c(=O)n2C)c1	29µM*	?	.	.	?	i
CCS(=O)(=O)N1Cc2ccccc2CC1C(=O)N1CCN(c2ccccc2)CC1 (configuration not stated)	-2%	i	3%	11%	1%	10µM*
Cc1ccc2[nH]c3ccccc3c(=O)c2c1	-11%	i	?	16µM*	-22%	i
NCCCCCc1nnc(SC/C=C/c2ccccc2)o1	-9%	i	?	?	-12%	i
CC(C)Nc1nc(NCc2ccccc2)c2sccc2n1	23µM*	?	.	.	?	?
CSc1nc2ccc(N3C(=O)C4CCCCC4C3=O)cc2s1 (configuration not stated)	1%	i	-9%	2%	6%	?
COc1cccc(NS(=O)(=O)c2ccc(-c3cc(C)no3)s2)c1	.	i	.	.	.	i
Cc1cc(Cl)ccc1OC(C)C(=O)NCCCCc1ccccc1 (configuration not stated)	5%	i	0%	-2%	-1%	i
O=C(NNC(=S)NCc1ccccc1)c1ccccc1OC(F)F	-2%	i	-75%	0%	0%	i
Nc1cc[n+](CC(=O)Nc2ccccc2)cc1	1%	i	-3%	6%	-8%	i
COc1cccc(CNc2nc3cc(-c4cccc(C(F)(F)F)c4)sc3c(=O)n2C)c1OC	0%	i	.	.	1%	i
Cc1ccc(-c2nnn(CC(=O)N(c3cccc(F)c3)C(C(=O)NC3CCCC3)c3ccco3)n2)o1 (configuration not stated)	?	i	18%	6%	2.8µM*	i
Clc1ccc(-c2noc3ncnc(NC4CCCCC4)c23)cc1	.	i	.	.	.	i
C/C(=N\NC(=O)c1ccccn1)C12CC3CC(CC(C3)C1)C2	-4%	i	-11%	-7%	0%	i
Cc1cc(Cl)ccc1OCC(=O)NCCOc1nc(N2CCCCC2)nc(N2CCOCC2)n1	5%	i	-4%	3%	1%	4.1µM*
COc1ccccc1C(=O)NC(=O)Nc1ccc(-n2nc(C(F)(F)F)cc2C(F)(F)F)cc1	.	i	.	.	.	i
CCS(=O)(=O)N1Cc2ccccc2CC1C(=O)Nc1nc2ccc(C)cc2s1 (configuration not stated)	?	?	-215%	9%	-18%	7.3µM*
N#Cc1c(NC(=O)CSc2ncn[nH]2)sc2c1CCCC2	-24%	?	-5%	?	-9%	?
O=C(OCC(=O)N1CCOCC1)c1cc(S(=O)(=O)N2CCOCC2)c(Cl)cc1Cl	0%	i	-11%	?	1%	i
COc1ccccc1NC(=O)c1cc(OC)c(OC)cc1[N+](=O)[O-]	7%	i	0%	-6%	12%	i
CCOC(=O)c1c(NC(=O)c2cccs2)sc(C(=O)N2CCOCC2)c1C	27%	i	0%	-6%	13%	i
SMILES	HT1080-NT tox	KB-3-1 tox	SW480 rerep	MCF10A rereplic	HT1080 IDH1KD tx	KB-V1 cytotox
C=CCNC(=O)/C(C#N)=C/c1ccccc1OCc1ccc(C(=O)OC)cc1	?	i	24%	4.6µM*	?	?
COc1ccc(C(=O)Nc2cc(C)c(NC(=O)c3ccccn3)cn2)cc1	-12%	i	1%	-7%	-12%	i
O=C(Cc1cccs1)N/N=C/C(Br)=C/c1ccccc1	?	i	14%	18µM*	?	i
CC1=C(C)/C(=N/OC(=O)c2cccc([N+](=O)[O-])c2)C=CC1=O	?	i	8.2µM*	8.2µM*	18µM*	i
CC(C)N1CCc2c(sc(NC(=O)c3ccc(S(=O)(=O)N4CCc5ccccc54)cc3)c2C(N)=O)C1	?	21µM*	3%	?	21µM*	?
Cc1cccc(OCC(=O)NNC(=O)Cn2c(=O)cnc3ccccc32)c1	-1%	i	-4%	0%	8%	i
O=C1CC(c2ccccc2)=NN1c1nc(-c2ccccc2)cs1	2%	i	0%	16µM*	6%	i
Nc1nc(-c2cccnc2)nn1C(=O)COc1ccccc1	?	i	-1%	1%	3%	i
O=C(c1ncc[nH]1)c1ccccc1Cl	-3%	i	-5%	-4%	14%	i
Cc1ccc(N(CN2CCCC2=O)C(=O)c2ccc(C)c(C)c2)cc1	6%	i	-8%	5%	0%	8.2µM*
O=C(CNCc1ccccc1)Nc1ccc(Oc2ccccc2)cc1	7.3µM*	5.2µM*	18µM*	?	6.5µM*	i
CCCCc1c(-c2ccccc2OC)ncn1CCc1ccc(Cl)cc1	?	?	.	.	?	12µM*
COc1cc2c(Nc3ccc(Br)cc3F)ncnc2cc1OCC1CCN(C)CC1	.	.	?	27µM*	.	.
Cc1ccccc1OCCNc1cc(N2CCN(CCO)CC2)ccc1[N+](=O)[O-]	?	i	0%	18%	15µM*	?
CN(C)c1ccc(/C=C2\CCCc3c2nc2ccccc2c3C(=O)O)cc1	-14%	i	23%	18µM*	0%	i
O=C1CCCN1CCNC(=S)Nc1ccccc1	6%	i	-3%	-1%	29%	i

Assay outcomes deposited in PubChem by National Center for Advancing Translational Sciences (NCATS).
